# Experimental data: PubChem BioAssay
# Unmarked numbers belong to inactive results.
# Experiment: MM1S myeloma cell viability, profiling panel, resazurin fluorescence, basal, 24 h, PK04 Diversity Set (AID 1174);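 further: MM1S multiple myeloma cell line; test concentration not given here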
# Settings: higher = more signal, called active from +8 up or from −8 down
row,Structure (SMILES),z-score
1,COc1cc(OC)c(C(O)C2C=CC3C(=O)N(c4ccccc4)C(=O)C3N2Nc2ccc(C(C)C)cc2)cc1Br (configuration not stated),-0.263
2,CC(C)c1nc2cc(Br)ccc2c(=O)o1,-0.47
3,CN1C(=O)[C@@H]2[C@@H](CC(COc3ccccc3)=C3[C@@H](CCc4ccccc4)OB(O)C[C@@H]32)C1=O,-0.675
4,O=C(NCCN1CCOCC1)[C@@H]1c2ccccc2C(=O)N(Cc2ccc(OC(F)(F)F)cc2)[C@H]1c1ccc(CO)cc1,0.0245
5,CN(C)c1ccc(C(O)C2C=CC3C(=O)N(Cc4ccccc4)C(=O)C3N2n2cnnc2)cc1 (configuration not stated),-0.253
6,CC(C)C(O)C1C=CC2C(=O)NC(=O)C2N1Nc1ccccn1 (configuration not stated),-1.69
7,COc1ccc([Si](C)(C)[C@@H]2[C@@H](CC(=O)N3Cc4ccccc4C[C@H]3CO)O[C@]3(C(=O)N(Cc4ccc(N5CCOC5=O)cc4)c4ccccc43)[C@H]2C)cc1,-1.49
8,COCCOC(=O)N1C(=O)[C@@]2(c3cc(C#CCC(C(=O)OC)C(=O)OC)ccc31)[C@H](C(=O)Nc1nc3ccccc3s1)[C@H]1C(=O)O[C@H](c3ccccc3)[C@H](c3ccccc3)N1[C@@H]2c1ccc(O)cc1,-0.0585
9,COc1cc(CO)cc(I)c1O[C@H]1C=C(C(=O)NCCO)C[C@@H](NC2CCCCCC2)[C@@H]1O,0.115
10,O=C(NC1CC1)[C@@H]1c2ccccc2C(=O)N(Cc2ccc(OC(F)(F)F)cc2)[C@H]1c1ccc(CO)cc1,1.23
11,CCOC(=O)C1=CC[C@@H](c2ccc(OC)cc2)N(S(=O)(=O)c2ccc(C)cc2)[C@H]1CC,-0.289
12,CC1CC/C=C\[C@H]2OC34C=CCN(C(C)(C)C)C(=O)[C@H]3N(CCCO)C(=O)[C@@H]4C2C(=O)O1 (some centres not stated),-0.32
13,C=C(C)[C@@H]1CC=C(C(O)C2C=CC3C(=O)N(c4ccccc4)C(=O)C3N2Nc2ccc([N+](=O)[O-])cc2)CC1 (some centres not stated),-0.66
14,C=CCOC(=O)[C@@H]1[C@H]2C(=O)O[C@H](c3ccccc3)[C@H](c3ccccc3)N2[C@H](c2ccc(OCCOC(=O)[C@H]3C[C@H]4C(=O)NCC(=O)N4[C@H]3c3cccc(OCCO)c3)cc2)[C@@]12C(=O)Nc1ccc(I)cc12,-0.0681
15,COC(=O)[C@H](Cc1ccccc1)N1CC2=CCCC=C[C@@H]2[C@H]1[C@H](O)Cc1ccccc1,0.612
16,CC(=O)OCC1C2CC[C@H]3C(OCc4ccc(F)cc4C(F)(F)F)OC[C@]4(C)[C@H]3C2=C(CN4C(=O)OC(C)(C)C)[C@H](C)C1COC(C)=O (some centres not stated),-1.34
17,CC(=O)c1ccc(C(O)C2C=CC3C(=O)N(c4ccccc4)C(=O)C3N2Nc2ccc(C(C)C)cc2)cc1 (configuration not stated),-1.44
18,CC(C)NC(=O)[C@@]1(C)c2ccccc2C(=O)N(Cc2ccccc2)[C@H]1c1ccc(CO)cc1,0.782
19,CCCCC(O)C1C=CC2C(=O)N(c3ccccc3)C(=O)C2N1Nc1ccc([N+](=O)[O-])cc1 (configuration not stated),0.519
20,Cc1ccc(S[C@]2(C(=O)NC3CC3)CC(=O)N(C(C)C)[C@@H]2c2ccc(CO)cc2I)cc1,-2.29
21,COCCOC(=O)N1C(=O)[C@@]2(c3cc(C#CCC(C(=O)OC)C(=O)OC)ccc31)[C@H](C(=O)Nc1nc3ccccc3s1)[C@H]1C(=O)O[C@H](c3ccccc3)[C@H](c3ccccc3)N1[C@@H]2c1ccc(OCCO)cc1,0.961
22,COC(=O)C1=CC(CCCO)=CC(c2cccs2)N(Cc2cc3c(cc2Br)OCO3)C=C1C(=O)OC (configuration not stated),0.182
23,CN1C(=O)C2C(C1=O)C1C=C(c3ccc(CO)cc3)C2C(C2CC2)N1C (configuration not stated),-0.485
24,COCCCNC(=O)[C@@H]1c2ccccc2C(=O)N(Cc2ccc(OC(F)(F)F)cc2)[C@H]1c1ccc(CO)cc1,-0.148
25,COCCCNC(=O)[C@@]1(CCC(=O)OC(C)(C)C)COC(c2ccc(OCCCO)cc2)=N1,1.27
26,O=C(O)[C@H](Cc1ccccc1)n1cc(C2(O)CCCCC2)nn1,-0.625
27,CN(C)CCCC[C@@H]1NC(=O)[C@@H]2C[C@H](C(=O)NCCCCCCNC(=O)CS)[C@H](c3ccc(O)cc3)N2C1=O,-0.353
